Test results: PubChem BioAssay AID1159580 (chemical genetic matrix, 2015)
Out of some 5,500 compounds screened, about 2,000 (36%) were called active. Another 18% or so got no clear call; they are omitted. Cut-off read from the data, not from the text of the source: active = normalized growth mostly below about 0.91 (no sharp cut-off); inconclusive = no clear call, values can overlap the other calls; inactive = mostly above about 0.92. This is one part of the list.

Assay: chemical genetic growth profiling, strain panel (AID 1159580);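 note: tested at 20 µM; growth read once vehicle control cultures reached saturation at 30 °C; 1 = growth at the plate median or of vehicle wells; lower values mean less growth of the strain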
Conditions: growth OD

Measured: normalized growth

CC1(C)C(O)CC(O)C2(C)C1CC(O)C1(C)C2CCC2(C)C(c3ccoc3)OC(=O)C3OC321 (stereo not drawn)
inactive: S. cerevisiae deletion strains, locus YAL021C, strain ccr4, stronger effect = lower value 0.989 | S. cerevisiae deletion strains, locus YAL026C, strain drs2, stronger effect = lower value 0.983 | S. cerevisiae deletion strains, locus YAL030W, strain snc1, stronger effect = lower value 0.998 | S. cerevisiae deletion strains, locus YBL061C, strain skt5, stronger effect = lower value 1.01 | S. cerevisiae deletion strains, locus YBR009C, strain hhf1, stronger effect = lower value 0.999 | S. cerevisiae deletion strains, locus YBR021W, strain FUR4, stronger effect = lower value 0.974 | S. cerevisiae deletion strains, locus YBR023C, strain chs3, stronger effect = lower value 0.997 | S. cerevisiae deletion strains, locus YBR171W, strain sec66, stronger effect = lower value 0.988 | S. cerevisiae deletion strains, locus YBR229C, strain ROT2, stronger effect = lower value 1.01 | S. cerevisiae deletion strains, locus YBR231C, strain swc5, stronger effect = lower value 0.999 | S. cerevisiae deletion strains, locus YBR279W, strain paf1, stronger effect = lower value 0.992 | S. cerevisiae deletion strains, locus YCL011C, strain gbp2, stronger effect = lower value 0.976 | S. cerevisiae deletion strains, locus YCL016C, strain dcc1, stronger effect = lower value 0.985 | S. cerevisiae deletion strains, locus YCL029C, strain bik1, stronger effect = lower value 1.01 | S. cerevisiae deletion strains, locus YCL061C, strain MRC1, stronger effect = lower value 1.01 | S. cerevisiae deletion strains, locus YCL069W, strain vba3, stronger effect = lower value 1 | S. cerevisiae deletion strains, locus YCR088W, strain abp1, stronger effect = lower value 0.988 | S. cerevisiae deletion strains, locus YDL005C, strain med2, stronger effect = lower value 0.974 | S. cerevisiae deletion strains, locus YDL035C, strain GPR1, stronger effect = lower value 1.02 | S. cerevisiae deletion strains, locus YDL040C, strain nat1, stronger effect = lower value 0.991 | S. cerevisiae deletion strains, locus YDL074C, strain BRE1, stronger effect = lower value 0.998 | S. cerevisiae deletion strains, locus YDL101C, strain DUN1, stronger effect = lower value 1.02 | S. cerevisiae deletion strains, locus YDL185W, strain tfp1, stronger effect = lower value 1.03 | S. cerevisiae deletion strains, locus YDL192W, strain arf1, stronger effect = lower value 1.02 | S. cerevisiae deletion strains, locus YDR001C, strain nth1, stronger effect = lower value 0.994 | S. cerevisiae deletion strains, locus YDR069C, strain doa4, stronger effect = lower value 0.98 | S. cerevisiae deletion strains, locus YDR101C, strain arx1, stronger effect = lower value 1.01 | S. cerevisiae deletion strains, locus YDR137W, strain rgp1, stronger effect = lower value 0.988 | S. cerevisiae deletion strains, locus YDR150W, strain NUM1, stronger effect = lower value 0.998 | S. cerevisiae deletion strains, locus YDR159W, strain sac3, stronger effect = lower value 1.01 | S. cerevisiae deletion strains, locus YDR162C, strain NBP2, stronger effect = lower value 1.01 | S. cerevisiae deletion strains, locus YDR195W, strain ref2 0.953 | S. cerevisiae deletion strains, locus YDR297W, strain sur2, stronger effect = lower value 0.986 | S. cerevisiae deletion strains, locus YDR318W, strain mcm21, stronger effect = lower value 1.03 | S. cerevisiae deletion strains, locus YDR334W, strain swr1, stronger effect = lower value 0.985 | S. cerevisiae deletion strains, locus YDR335W, strain msn5, stronger effect = lower value 0.987 | S. cerevisiae deletion strains, locus YDR388W, stronger effect = lower value 1.02 | S. cerevisiae deletion strains, locus YDR392W, strain spt3, stronger effect = lower value 1.02 | S. cerevisiae deletion strains, locus YDR502C, strain sam2, stronger effect = lower value 1.02 | S. cerevisiae deletion strains, locus YEL003W, strain gim4, stronger effect = lower value 1.01 | S. cerevisiae deletion strains, locus YEL037C, strain rad23, stronger effect = lower value 0.987 | S. cerevisiae deletion strains, locus YEL061C, strain CIN8 (second series), stronger effect = lower value 0.989 | S. cerevisiae deletion strains, locus YEL061C, strain CIN8, stronger effect = lower value 0.998 | S. cerevisiae deletion strains, locus YER015W, strain faa2, stronger effect = lower value 0.994 | S. cerevisiae deletion strains, locus YER016W, strain bim1, stronger effect = lower value 0.999 | S. cerevisiae deletion strains, locus YER110C, stronger effect = lower value 1.04 | S. cerevisiae deletion strains, locus YER111C, strain swi4, stronger effect = lower value 0.98 | S. cerevisiae deletion strains, locus YER155C, strain BEM2 (second series), stronger effect = lower value 1.01 | S. cerevisiae deletion strains, locus YER155C, strain BEM2, stronger effect = lower value 0.99 | S. cerevisiae deletion strains, locus YER167W, strain BCK2, stronger effect = lower value 1 | S. cerevisiae deletion strains, locus YFR010W, strain ubp6, stronger effect = lower value 1.01 | S. cerevisiae deletion strains, locus YGL078C, strain dbp3, stronger effect = lower value 1.03 | S. cerevisiae deletion strains, locus YGL086W, strain mad1, stronger effect = lower value 1 | S. cerevisiae deletion strains, locus YGL167C, strain pmr1, stronger effect = lower value 0.994 | S. cerevisiae deletion strains, locus YGL173C, strain kem1, stronger effect = lower value 0.985 | S. cerevisiae deletion strains, locus YGL227W, strain vid30, stronger effect = lower value 0.983 | S. cerevisiae deletion strains, locus YGL240W, strain doc1, stronger effect = lower value 1.02 | S. cerevisiae deletion strains, locus YGL248W, strain PDE1, stronger effect = lower value 1.01 | S. cerevisiae deletion strains, locus YGL253W, strain hxk2, stronger effect = lower value 0.962 | S. cerevisiae deletion strains, locus YGR078C, strain PAC10, stronger effect = lower value 1.01 | S. cerevisiae deletion strains, locus YGR135W, strain pre9, stronger effect = lower value 1.03 | S. cerevisiae deletion strains, locus YGR229C, strain SMI1, stronger effect = lower value 1 | S. cerevisiae deletion strains, locus YGR252W, strain gcn5, stronger effect = lower value 1.01 | S. cerevisiae deletion strains, locus YHR013C, strain ard1, stronger effect = lower value 0.959 | S. cerevisiae deletion strains, locus YHR027C, strain rpn1, stronger effect = lower value 1 | S. cerevisiae deletion strains, locus YHR030C, strain SLT2, stronger effect = lower value 1.01 | S. cerevisiae deletion strains, locus YHR079C, strain IRE1 (second series), stronger effect = lower value 1.02 | S. cerevisiae deletion strains, locus YHR094C, strain hxt1, stronger effect = lower value 1.02 | S. cerevisiae deletion strains, locus YHR129C, strain ARP1, stronger effect = lower value 0.999 | S. cerevisiae deletion strains, locus YHR142W, strain chs7, stronger effect = lower value 0.972 | S. cerevisiae deletion strains, locus YHR200W, strain rpn10, stronger effect = lower value 1.01 | S. cerevisiae deletion strains, locus YIL066C, strain RNR3, stronger effect = lower value 1.02 | S. cerevisiae deletion strains, locus YIL073C, strain SPO22, stronger effect = lower value 1.08 | S. cerevisiae deletion strains, locus YIL125W, strain kgd1, stronger effect = lower value 1.01 | S. cerevisiae deletion strains, locus YIR030C, strain dcg1, stronger effect = lower value 1.02 | S. cerevisiae deletion strains, locus YJL092W, strain hpr5, stronger effect = lower value 0.997 | S. cerevisiae deletion strains, locus YJL095W, strain BCK1 (second series), stronger effect = lower value 0.983 | S. cerevisiae deletion strains, locus YJL095W, strain BCK1, stronger effect = lower value 1 | S. cerevisiae deletion strains, locus YJL115W, strain asf1, stronger effect = lower value 1 | S. cerevisiae deletion strains, locus YJL129C, strain trk1, stronger effect = lower value 0.959 | S. cerevisiae deletion strains, locus YJL134W, strain LCB3, stronger effect = lower value 0.996 | S. cerevisiae deletion strains, locus YJL154C, strain vps35, stronger effect = lower value 0.991 | S. cerevisiae deletion strains, locus YJL164C, strain tpk1, stronger effect = lower value 0.989 | S. cerevisiae deletion strains, locus YJL166W, strain qcr8, stronger effect = lower value 0.982 | S. cerevisiae deletion strains, locus YJL168C, strain set2, stronger effect = lower value 1.01 | S. cerevisiae deletion strains, locus YJL187C, strain SWE1 (second series), stronger effect = lower value 1.01 | S. cerevisiae deletion strains, locus YKL009W, strain mrt4, stronger effect = lower value 0.962 | S. cerevisiae deletion strains, locus YKL068W, stronger effect = lower value 1.01 | S. cerevisiae deletion strains, locus YKL085W, strain MDH1 (second series), stronger effect = lower value 1 | S. cerevisiae deletion strains, locus YKL085W, strain MDH1, stronger effect = lower value 1 | S. cerevisiae deletion strains, locus YKL160W, strain elf1, stronger effect = lower value 0.991 | S. cerevisiae deletion strains, locus YKL190W, strain CNB1, stronger effect = lower value 0.996 | S. cerevisiae deletion strains, locus YKR001C, strain vps1, stronger effect = lower value 1.01 | S. cerevisiae deletion strains, locus YKR026C, strain gcn3, stronger effect = lower value 0.989 | S. cerevisiae deletion strains, locus YKR091W, strain srl3, stronger effect = lower value 0.986 | S. cerevisiae deletion strains, locus YLL001W, strain dnm1, stronger effect = lower value 0.989 | S. cerevisiae deletion strains, locus YLL026W, stronger effect = lower value 1 | S. cerevisiae deletion strains, locus YLL041C, strain sdh2, stronger effect = lower value 1 | S. cerevisiae deletion strains, locus YLR027C, strain aat2, stronger effect = lower value 0.999 | S. cerevisiae deletion strains, locus YLR039C, strain RIC1, stronger effect = lower value 1.06 | S. cerevisiae deletion strains, locus YLR058C, strain SHM2, stronger effect = lower value 1.02 | S. cerevisiae deletion strains, locus YLR102C, strain apc9, stronger effect = lower value 1.02 | S. cerevisiae deletion strains, locus YLR221C, strain rsa3, stronger effect = lower value 0.993 | S. cerevisiae deletion strains, locus YLR258W, strain gsy2, stronger effect = lower value 0.994 | S. cerevisiae deletion strains, locus YLR262C, strain YPT6 (second series), stronger effect = lower value 0.994 | S. cerevisiae deletion strains, locus YLR262C, strain YPT6, stronger effect = lower value 1.07 | S. cerevisiae deletion strains, locus YLR268W, strain sec22, stronger effect = lower value 1.01 | S. cerevisiae deletion strains, locus YLR320W, strain mms22, stronger effect = lower value 1 | S. cerevisiae deletion strains, locus YLR330W, strain CHS5, stronger effect = lower value 1.01 | S. cerevisiae deletion strains, locus YLR342W, strain FKS1, stronger effect = lower value 0.999 | S. cerevisiae deletion strains, locus YLR357W, strain rsc2, stronger effect = lower value 0.995 | S. cerevisiae deletion strains, locus YLR370C, strain arc18, stronger effect = lower value 0.981 | S. cerevisiae deletion strains, locus YLR371W, strain rom2, stronger effect = lower value 0.954 | S. cerevisiae deletion strains, locus YLR384C, strain iki3, stronger effect = lower value 0.977 | S. cerevisiae deletion strains, locus YLR418C, strain cdc73, stronger effect = lower value 1.02 | S. cerevisiae deletion strains, locus YML016C, strain PPZ1, stronger effect = lower value 1.01 | S. cerevisiae deletion strains, locus YML032C, strain rad52, stronger effect = lower value 1 | S. cerevisiae deletion strains, locus YML120C, strain ndi1, stronger effect = lower value 0.991 | S. cerevisiae deletion strains, locus YML124C, strain tub3, stronger effect = lower value 1.01 | S. cerevisiae deletion strains, locus YMR058W, strain fet3, stronger effect = lower value 0.998 | S. cerevisiae deletion strains, locus YMR078C, strain ctf18, stronger effect = lower value 1.03 | S. cerevisiae deletion strains, locus YMR125W, strain sto1, stronger effect = lower value 0.98 | S. cerevisiae deletion strains, locus YMR129W, stronger effect = lower value 0.989 | S. cerevisiae deletion strains, locus YMR205C, strain PFK2, stronger effect = lower value 0.999 | S. cerevisiae deletion strains, locus YMR223W, strain ubp8, stronger effect = lower value 1.02 | S. cerevisiae deletion strains, locus YMR231W, strain pep5, stronger effect = lower value 0.987 | S. cerevisiae deletion strains, locus YMR307W, strain GAS1, stronger effect = lower value 1.02 | S. cerevisiae deletion strains, locus YNL067W, strain RPL9B, stronger effect = lower value 1.02 | S. cerevisiae deletion strains, locus YNL071W, strain lat1, stronger effect = lower value 0.998 | S. cerevisiae deletion strains, locus YNL128W, strain TEP1, stronger effect = lower value 1.02 | S. cerevisiae deletion strains, locus YNL153C, strain GIM3, stronger effect = lower value 1.01 | S. cerevisiae deletion strains, locus YNL209W, strain ssb2, stronger effect = lower value 1.01 | S. cerevisiae deletion strains, locus YNL233W, strain BNI4, stronger effect = lower value 0.995 | S. cerevisiae deletion strains, locus YNL248C, strain rpa49, stronger effect = lower value 0.964 | S. cerevisiae deletion strains, locus YNL250W, strain rad50, stronger effect = lower value 1.03 | S. cerevisiae deletion strains, locus YNL271C, strain bni1, stronger effect = lower value 1.03 | S. cerevisiae deletion strains, locus YNL298W, strain CLA4, stronger effect = lower value 1.02 | S. cerevisiae deletion strains, locus YNL307C, strain MCK1, stronger effect = lower value 1.03 | S. cerevisiae deletion strains, locus YNL322C, strain KRE1 (second series), stronger effect = lower value 0.988 | S. cerevisiae deletion strains, locus YNR049C, strain mso1, stronger effect = lower value 0.999 | S. cerevisiae deletion strains, locus YNR052C, strain pop2, stronger effect = lower value 1 | S. cerevisiae deletion strains, locus YOL006C, strain TOP1, stronger effect = lower value 1.13 | S. cerevisiae deletion strains, locus YOL012C, strain htz1 0.879 | S. cerevisiae deletion strains, locus YOL147C, strain pex11, stronger effect = lower value 1.01 | S. cerevisiae deletion strains, locus YOR001W, strain rrp6, stronger effect = lower value 1 | S. cerevisiae deletion strains, locus YOR061W, strain CKA2, stronger effect = lower value 1.02 | S. cerevisiae deletion strains, locus YOR069W, strain VPS5, stronger effect = lower value 1 | S. cerevisiae deletion strains, locus YOR070C, strain gyp1, stronger effect = lower value 1 | S. cerevisiae deletion strains, locus YOR080W, strain dia2, stronger effect = lower value 0.983 | S. cerevisiae deletion strains, locus YOR083W, strain WHI5, stronger effect = lower value 0.994 | S. cerevisiae deletion strains, locus YOR106W, strain vam3, stronger effect = lower value 0.996 | S. cerevisiae deletion strains, locus YOR136W, strain idh2, stronger effect = lower value 1.03 | S. cerevisiae deletion strains, locus YOR144C, strain elg1, stronger effect = lower value 1.02 | S. cerevisiae deletion strains, locus YOR184W, strain ser1, stronger effect = lower value 1.03 | S. cerevisiae deletion strains, locus YOR265W, strain rbl2, stronger effect = lower value 1 | S. cerevisiae deletion strains, locus YOR270C, strain vph1, stronger effect = lower value 0.914 | S. cerevisiae deletion strains, locus YOR290C, strain snf2, stronger effect = lower value 0.967 | S. cerevisiae deletion strains, locus YOR316C, strain cot1, stronger effect = lower value 1.02 | S. cerevisiae deletion strains, locus YPL051W, strain arl3, stronger effect = lower value 1 | S. cerevisiae deletion strains, locus YPL078C, strain atp4, stronger effect = lower value 0.986 | S. cerevisiae deletion strains, locus YPL106C, strain sse1, stronger effect = lower value 0.988 | S. cerevisiae deletion strains, locus YPL240C, strain hsp82, stronger effect = lower value 0.983 | S. cerevisiae deletion strains, locus YPR119W, strain clb2, stronger effect = lower value 1.01 | S. cerevisiae deletion strains, locus YPR141C, strain kar3, stronger effect = lower value 1.03 | S. cerevisiae deletion strains, locus YPR163C, strain tif3, stronger effect = lower value 1.03 | S. cerevisiae deletion strains, locus YPR167C, strain met16, stronger effect = lower value 1.02 | S. cerevisiae deletion strains, strain wtn01, stronger effect = lower value 1.02 | S. cerevisiae strains, strain wild type, stronger effect = lower value 1.02
